This note sets out measurements from paper doi:10.1101/2025.02.07.636106.

Sequence of Histone deacetylase 2 (Q92769 whole entry): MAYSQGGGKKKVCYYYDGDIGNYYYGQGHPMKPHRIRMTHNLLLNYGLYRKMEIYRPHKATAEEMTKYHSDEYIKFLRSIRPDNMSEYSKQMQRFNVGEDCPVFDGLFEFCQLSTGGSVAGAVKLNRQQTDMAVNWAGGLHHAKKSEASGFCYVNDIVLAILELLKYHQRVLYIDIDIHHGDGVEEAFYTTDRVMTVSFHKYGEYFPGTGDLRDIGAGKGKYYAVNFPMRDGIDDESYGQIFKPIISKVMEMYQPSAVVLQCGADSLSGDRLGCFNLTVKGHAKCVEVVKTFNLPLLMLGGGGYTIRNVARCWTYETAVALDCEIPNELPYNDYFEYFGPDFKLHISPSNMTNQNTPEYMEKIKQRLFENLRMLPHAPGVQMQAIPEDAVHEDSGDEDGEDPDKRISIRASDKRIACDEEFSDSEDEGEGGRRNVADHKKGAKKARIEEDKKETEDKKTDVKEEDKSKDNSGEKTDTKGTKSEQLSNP

The assay has as its target Histone deacetylase 2 (UniProt Q92769). The assay is described as follows: cross-link between two proteins; affinity purification or IP with mass spectrometry; cross-linking mass spectrometry.
For “Transcriptional repressor p66-beta, Q8WXI9”, the “listed as a hit” value was “yes”.

As to “Methyl-CpG-binding domain protein 3, O95983”, the “listed as a hit” value is “yes”.

For “ATP-dependent chromatin remodeler CHD4, Q14839”, the “listed as a hit” value is on record as “yes”.

Take Histone-binding protein RBBP7, Q16576: the “listed as a hit” value is listed as “yes”.
